# Out of some 39,000 compounds screened, about 3,300 (8.5%) were called active. The list comes from a sample in which actives are over-represented; it also holds similar structures and randomly drawn compounds.
# Tested on: HepG2
# Assay: cytotoxicity call (relative viability < 0.9)
# Settings: 10 µM
row,SMILES,cytotoxicity call
1,Cc1noc(C)c1NC(=O)N(C)C[C@H]1Oc2ncc(C#CCC(C)C)cc2C(=O)N([C@@H](C)CO)C[C@H]1C,inactive
2,C[C@@H]1CCCCO[C@@H](CN(C)C(=O)Nc2cccc3ccccc23)[C@H](C)CN([C@@H](C)CO)C(=O)c2cc(NC(=O)Cc3ccccc3)ccc2O1,inactive
3,COc1ccc(CN2C[C@@H](C)[C@H](OC)CN(C)C(=O)c3ccc(NC(=O)c4nc5ccccc5s4)cc3OC[C@H]2C)cc1,inactive
4,Cc1noc(C)c1S(=O)(=O)N(C)C[C@H]1OCCCC[C@@H](C)Oc2ccc(N(C)C)cc2C(=O)N([C@@H](C)CO)C[C@@H]1C,inactive
5,CC[C@H](C)[C@H]1O[C@]2(CC[C@@H]1C)C[C@@H]1C[C@@H](C/C=C(\C)[C@@H](O[C@H]3C[C@H](OC)[C@@H](O[C@H]4C[C@H](OC)[C@@H](O)[C@H](C)O4)[C@H](C)O3)[C@@H](C)/C=C/C=C3\CO[C@@H]4[C@H](O)C(C)=C[C@@H](C(=O)O1)[C@]34O)O2,active
6,COc1ccc(CCN2C(=O)[C@@]3(c4ccc([N+](=O)[O-])cc4)CC(=O)N(C4CCCCC4)[C@@H]3c3ccc(CO)cc32)cc1,inactive
7,C[C@H](CO)N1C[C@H](C)[C@@H](CN(C)S(=O)(=O)c2cn(C)cn2)Oc2c(NC(=O)c3nc4ccccc4s3)cccc2C1=O,inactive
8,C[C@@H]1CN([C@@H](C)CO)C(=O)Cc2cc(NS(=O)(=O)c3ccc(F)cc3)ccc2O[C@@H]1CN(C)Cc1ccc(Oc2ccccc2)cc1,active
9,C[C@H](CO)N1C[C@H](C)[C@H](CN(C)C(=O)Nc2ccc(-c3ccccc3)cc2)OCc2ccccc2-c2ccccc2C1=O,inactive
10,C[C@@H]1CCCCO[C@@H](CN(C)S(=O)(=O)c2ccc(Cl)cc2)[C@@H](C)CN([C@H](C)CO)C(=O)c2cc(NC(=O)C3CCCCC3)ccc2O1,inactive
11,COC(=O)[C@H]1C[C@@]2(C(=O)O)C[C@](C(=O)O)(C[C@@H](C(=O)OC)C2=O)C1=O,inactive
12,C[C@H]1CN([C@@H](C)CO)C(=O)c2cc(NC(=O)Nc3ccccc3)ccc2O[C@@H]1CN(C)Cc1ccc(C(F)(F)F)cc1,active
13,CC(=O)N(C)C[C@H]1Oc2cc(C#CCN(C)C)ccc2S(=O)(=O)N([C@@H](C)CO)C[C@@H]1C,inactive
14,COc1ccc(S(=O)(=O)Nc2cccc3c2O[C@H](CN(C)S(=O)(=O)c2ccccc2)[C@H](C)CN([C@@H](C)CO)C3=O)cc1,inactive
15,C[C@@H]1CCCCO[C@H](CN(C)S(=O)(=O)c2ccccc2)[C@H](C)CN([C@@H](C)CO)C(=O)c2cc(NC(=O)c3ccccc3)ccc2O1,inactive
16,C[C@H]1CN([C@@H](C)CO)C(=O)CCCn2nncc2CO[C@H]1CN(C)C(=O)Nc1ccc(C(F)(F)F)cc1,inactive
17,COc1cc(F)c(F)c(Nc2ccc(I)cc2F)c1NS(=O)(=O)C1(C[C@H](O)CO)CC1,inactive
18,C[C@@H]1CCCCO[C@@H](CN(C)S(=O)(=O)c2cccs2)[C@H](C)CN([C@@H](C)CO)C(=O)c2cc(NC(=O)Nc3ccccc3)ccc2O1,inactive
19,C[C@@H]1CCCCO[C@@H](CN(C)C(=O)NC2CCCCC2)[C@H](C)CN([C@@H](C)CO)C(=O)c2cc(NC(=O)Nc3cccc4ccccc34)ccc2O1,inactive
20,C[C@@H]1CN([C@@H](C)CO)C(=O)c2cc(NS(=O)(=O)c3ccccc3)ccc2O[C@@H]1CN(C)Cc1ccc(-c2ccccc2)cc1,active
21,C[C@H]1CN([C@@H](C)CO)C(=O)c2cc(NC(=O)Cn3cnnn3)ccc2O[C@@H]1CN(C)S(=O)(=O)c1cn(C)cn1,inactive
22,C[C@@H]1CCCCO[C@H](CN(C)Cc2ccc(C(=O)O)cc2)[C@H](C)CN([C@H](C)CO)C(=O)c2cc(NS(=O)(=O)c3ccc(Cl)cc3)ccc2O1,inactive
23,C[C@@H]1CN([C@@H](C)CO)C(=O)c2cc(C#Cc3cccc(F)c3)cnc2O[C@H]1CN(C)CC1CCOCC1,inactive

row,SMILES,cytotoxicity call
1,Cc1noc(C)c1NC(=O)Nc1ccc2c(c1)C(=O)N([C@@H](C)CO)C[C@@H](C)[C@H](CN(C)Cc1ccc(Cl)c(Cl)c1)OCCCC[C@H](C)O2,inactive
2,C[C@@H]1CN([C@H](C)CO)C(=O)Cc2cc(NC(=O)Cc3cn(C)c4ccccc34)ccc2O[C@@H]1CN(C)Cc1ccc(C(=O)Nc2ccccc2N)cc1,inactive
3,C[C@@H]1CN([C@H](C)CO)C(=O)Cc2cc(NC(=O)Nc3cccc4ccccc34)ccc2O[C@H]1CN(C)C(=O)Nc1ccc(C(F)(F)F)cc1,inactive
4,CCS(=O)(=O)N1Cc2cc(C(=O)NCCOC)nc(-c3cccc(-c4ccncc4)c3)c2[C@H]1CCO,inactive
5,C[C@@H]1CN([C@H](C)CO)C(=O)c2cccc(NC(=O)Nc3ccc(F)cc3)c2O[C@H]1CN(C)Cc1ccc(-c2ccccc2)cc1,active
6,Cc1noc(C)c1NC(=O)Nc1ccc2c(c1)CC(=O)N([C@H](C)CO)C[C@@H](C)[C@H](CN(C)Cc1ccc(Cl)c(Cl)c1)O2,inactive
7,C[C@@H]1CCCCO[C@@H](CN(C)S(=O)(=O)c2ccc(F)cc2)[C@@H](C)CN([C@H](C)CO)C(=O)c2cc(NC(=O)NC3CCCCC3)ccc2O1,inactive
8,COc1ccc(S(=O)(=O)N(C)C[C@H]2OCCCC[C@@H](C)Oc3ccc(NC(=O)NC4CCCCC4)cc3C(=O)N([C@@H](C)CO)C[C@H]2C)cc1,active
9,C[C@H](CO)N1C[C@H](C)[C@@H](CN(C)S(C)(=O)=O)Oc2ccc(NC(=O)CCC(F)(F)F)cc2CC1=O,inactive
10,CN(C)CC(=O)N[C@H]1C=C[C@@H](CC(=O)NCCN2CCCCC2)O[C@@H]1CO,active
11,CC(C)N=c1cc2n(-c3ccc(Cl)cc3)c3ccccc3nc-2cc1Nc1ccc(Cl)cc1,active
12,C[C@H](CO)N1C[C@H](C)[C@@H](CN(C)C(=O)Nc2ccc3c(c2)OCO3)Oc2cc(C#Cc3cccnc3)ccc2S1(=O)=O,inactive
13,COc1ccc(CN(C)C[C@H]2OCCCC[C@@H](C)Oc3ccc(NC(=O)Nc4ccc5c(c4)OCO5)cc3C(=O)N([C@H](C)CO)C[C@@H]2C)cc1,inactive
14,CC(=O)N1CCN(CC(=O)NS(=O)(=O)c2ccccc2)CC1,inactive
15,O=C(C[C@H]1CC[C@@H]2[C@H](COC[C@@H](O)CN2S(=O)(=O)c2ccccc2)O1)NCCN1CCCCC1,inactive
16,CCSc1nc(-c2ccc(C)cc2)cc(C(F)(F)F)c1C#N,inactive
17,CCOP(=O)(CC(=O)O[C@H]1[C@H](OC(=O)Nc2ccccc2-c2ccccc2)[C@H](OC(=O)Nc2ccccc2-c2ccccc2)[C@@H](OC)O[C@@H]1COC(=O)NCCCCCC(=O)NO)OCC,active
18,C[C@H](CO)N1C[C@H](C)[C@@H](CN(C)C(=O)Nc2ccc(C(F)(F)F)cc2)Oc2ncc(/C=C/c3ccccc3)cc2C1=O,inactive
19,C[C@@H]1CCCCO[C@H](CN(C)Cc2ccc(Cl)c(Cl)c2)[C@@H](C)CN([C@H](C)CO)C(=O)c2cc(NC(=O)Cc3ccccc3)ccc2O1,active
20,C[C@@H]1CCCCO[C@H](CN(C)C)[C@H](C)CN([C@H](C)CO)C(=O)c2cc(NC(=O)Nc3cccc4ccccc34)ccc2O1,inactive
21,CO[C@@H]1CN(C)C(=O)c2cc(NC(=O)Nc3ccccc3F)ccc2OC[C@H](C)N(Cc2ccccc2C(=O)O)C[C@H]1C,inactive
22,C[C@@H]1O[C@@H](O[C@H]2[C@H](O[C@H]3[C@H](O)[C@@H](C(=O)O)O[C@@H](O[C@H]4CC[C@]5(C)[C@H]6CC[C@]78OC[C@@]9(CCC(C)(C)C[C@@H]97)[C@H](O)C[C@@]8(C)[C@]6(C)CC[C@H]5C4(C)C)[C@@H]3OC3O[C@H](CO)[C@@H](O)[C@H](O)[C@H]3O)O[C@H](CO)[C@H](O)[C@@H]2O)[C@H](O)[C@H](O)[C@H]1O (stereo partly specified),active
23,C[C@@H]1CCCCO[C@@H](CN(C)C(=O)Nc2ccccc2)[C@@H](C)CN([C@H](C)CO)C(=O)c2cc(NS(=O)(=O)c3cccs3)ccc2O1,inactive

row,SMILES,cytotoxicity call
1,CC(=O)NCCCS(=O)(=O)O,inactive
2,CCOC(=O)c1cccc(N)c1.CS(=O)(=O)O,inactive
3,Cc1ccc(S(=O)(=O)N(C)C[C@H]2OCCCC[C@@H](C)Oc3ccc(NC(=O)Nc4ccc5c(c4)OCO5)cc3C(=O)N([C@@H](C)CO)C[C@H]2C)cc1,inactive
4,O=C(C[C@H]1C=C[C@H](NC(=O)CN2CCOCC2)[C@@H](CO)O1)NCc1cccc(F)c1,inactive
5,C[C@H](CO)N1C[C@H](C)[C@@H](CN(C)Cc2ccccc2F)Oc2cc(C#CC3CC3)ccc2S1(=O)=O,inactive
6,COc1ccc(CN(C)C[C@@H]2OCCCC[C@H](C)Oc3ccc(NC(=O)Nc4ccccc4)cc3C(=O)N([C@H](C)CO)C[C@H]2C)cc1,inactive
7,C[C@H]1CN([C@@H](C)CO)C(=O)Cc2cc(NC(=O)C3CC3)ccc2O[C@@H]1CN(C)Cc1ccc2c(c1)OCO2,inactive
8,C[C@@H]1CN([C@H](C)CO)C(=O)c2cc(NS(=O)(=O)c3ccc(F)cc3)ccc2O[C@@H]1CN(C)C(=O)Nc1ccc(C(F)(F)F)cc1,inactive
9,C[C@H](CO)N1C[C@H](C)[C@H](CN(C)Cc2ccc(C(=O)Nc3ccccc3N)cc2)Oc2ccc(NC(=O)Nc3cccc4ccccc34)cc2C1=O,active
10,COc1ccccc1NC(=O)N(C)C[C@H]1Oc2ncc(Br)cc2C(=O)N([C@H](C)CO)C[C@H]1C,inactive
11,COc1ccc(S(=O)(=O)Nc2ccc3c(c2)CC(=O)N([C@@H](C)CO)C[C@H](C)[C@H](CN(C)C)O3)cc1,inactive
12,COC(=O)c1cc(S(=O)(=O)N2CCOCC2)cn1C,inactive
13,O=C(C[C@@H]1C[C@@H]2c3cc(NC(=O)NC4CCCC4)ccc3O[C@@H]2[C@H](CO)O1)NCc1ccc(-c2ccccc2)cc1,inactive
14,COc1ccc(S(=O)(=O)N(C)C[C@@H]2Oc3ccc(NC(=O)Nc4cccc5ccccc45)cc3C(=O)N([C@H](C)CO)C[C@@H]2C)cc1,inactive
15,C[C@H](CO)N1C[C@H](C)[C@H](CN(C)S(C)(=O)=O)Oc2ncc(C#Cc3ccc(C(F)(F)F)cc3)cc2C1=O,inactive
16,C[C@@H]1CCCCO[C@H](CN(C)C(=O)Nc2ccccc2)[C@H](C)CN([C@@H](C)CO)C(=O)c2cc(NS(=O)(=O)c3ccc(Cl)cc3)ccc2O1,inactive
17,C[C@H](CO)N1C[C@H](C)[C@@H](CN(C)CC2CCCCC2)Oc2ccc(NC(=O)Nc3ccccc3)cc2C1=O,inactive
18,C[C@H](C(=O)N(C)C[C@H]1OCc2ccccc2-c2c(n(C)c3ccccc23)C(=O)N([C@@H](C)CO)C[C@@H]1C)c1ccccc1,active
19,O=C(N[C@@H]1CC[C@H](CCn2cc(C3(O)CCCC3)nn2)O[C@H]1CO)C1CCOCC1,inactive
20,CC(C)NC(=O)N(C)C[C@@H]1Oc2ccc(NC(=O)Cc3ccccc3)cc2CC(=O)N([C@@H](C)CO)C[C@@H]1C,inactive
21,CC(C)CCN1CCn2c(CO)nnc2C1,inactive
22,O=C(c1ccc(Cl)cc1)c1coc2c1cc(O)c1ccccc12,active

# Source: the antibiotic and cytotoxicity screens of Wong et al. (2023)
